RAM network inh: inhibitors of the yeast RAM network, primary screen, dse1pr::URA3 reporter, 5-FOA selection; S. cerevisiae dse1pr::URA3 reporter, 5-FOA growth OD615, 2 d; analog-sensitive cbk1-as2 kinase mutant strain; inhibition, % at 50 µM; 1.8% of 190,000 active;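 active means inhibition above a set limit, 3 SD over mean compound inhibition, cut at about 8.4% in these data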;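 further: 0% = DMSO-only wells with no growth and 100% = 10 µM 1-NA-PP1 full growth; inhibition rescues growth on 5-FOA so higher OD means more RAM inhibition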
Lmaj promast: Leishmania major promastigote growth inhibition, primary screen; Leishmania major promastigotes, resazurin fluorescence viability; inhibition, % at 10 µM; 9% of 200,000 active; in the data active means inhibition above about 50%;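 further: promastigotes grown with compound for 44 hours at 28 °C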
WT yeast gro inh: growth inhibition of WT strain, primary screen, mitochondrial fusion inhibitor project, WT and mutant strains, chemical genetic; mitochondrial fusion phenotypic screen; 2.1% of 190,000 active; inhibition, % at 10 µM; in the data active means inhibition above about 58%; tested in S. cerevisiae
CHOP inhibitor: inhibitors of CHOP promoter induction, primary screen, cell-based, unfolded protein response, luciferase reporter. inhibition, % at 10 µM. CHO-K1 CHOP-promoter luciferase, tunicamycin-induced, 15-18 h. 3.8% of 220,000 active;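 active means compounds that reduced the stress-induced luciferase reporter signal by more than about 70% of percent inhibition, limit read from the data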;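 further: 0% = tunicamycin plus vehicle and 100% = wells without tunicamycin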
CHOP confirm: retest of CHOP induction inhibitors, confirmation, cell-based; 45% of 2,100 active; inhibition, % at 10 µM; AID 504437, 2011; shares compounds with CHOP inhibitor; CHO-CHOP promoter luciferase reporter, tunicamycin-induced, luminescence;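 active means mean of three repeat readings of reporter signal inhibition above a set limit, cut at about 70% in these data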;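 further: 0% = tunicamycin plus vehicle and 100% = wells lacking tunicamycin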
* marks the source's active call; other numbers are inactive results; . = no result given. Compounds with a hit are over-represented: about 13% of the library has one in this group of screens.

SMILES | RAM network inh | Lmaj promast | WT yeast gro inh | CHOP inhibitor | CHOP confirm
OCc1nc2ccccc2n1CCCOc1ccc(Br)cc1 | 0 | 29 | 24 | 22 | .
COc1ccc(N2CCN(Cc3cc(=O)oc4cc(C)c(Cl)cc34)CC2)cc1 | 4 | -6 | 25 | 96* | 37
CN(C)C=Nc1ncc2c3ccccc3n(Cc3ccccc3)c2c1C#N | 4 | -6 | -5 | -31 | .
C=CCc1cccc(CNc2nc3ccccc3n2C(C)C)c1O | 1 | 48 | 70* | 108* | 43
CC(=O)N1CCN(c2ccc(S(=O)(=O)N3CCCCC3)cn2)CC1 | -1 | 0 | -4 | -3 | .
CS(=O)(=O)c1ccc2nc(NC(=O)c3ccc(N4C(=O)CCC4=O)cc3)sc2c1 | . | . | . | 6 | .
O=S(=O)(Nc1cccc2c1CCCC2)c1cccc(C(F)(F)F)c1 | 4 | 44 | 31 | 107* | 120*
CC(C)(CSc1ncccn1)NS(=O)(=O)c1ccccc1 | 1 | -1 | 6 | 2 | .
O=C(NC(=S)Nc1ccc2oc(-c3cccnc3)nc2c1)c1cccc(Cl)c1 | 1 | -3 | -12 | 99* | 8
O=C(Nc1cccc([N+](=O)[O-])c1)Nc1ccc2c(c1)OCCO2 | 1 | -2 | -4 | 4 | .
CS(=O)(=O)c1nc(-c2cccs2)cc(C(F)(F)F)n1 | -2 | 37 | 28 | 111* | 120*
CCC(Cc1ccccc1)n1c(=S)[nH]c2ccccc2c1=O (stereo unspecified) | 1 | 18 | 16 | 97* | 82*
Cc1cc(N2C(=O)C=CC2=O)c([N+](=O)[O-])cc1C | -1 | 23 | 62* | 108* | 41
O=C(O)c1cccc(COc2ccc(CO)cc2Cl)c1 | 3 | . | -14 | 97* | 121*
CCCCCCCCNC(C)C(O)c1ccc(SC(C)C)cc1 (stereo unspecified) | 0 | 100* | 98* | 108* | 128*
CCOC(=O)c1c(CC(C)C)csc1NC=O | -3 | 7 | 10 | 99* | 26
O=c1[nH]c(/C(Cl)=C/c2cc(Cl)ccc2O)nc2cc(Cl)ccc12 | 2 | 49 | 17 | 100* | 23
COC(=O)C(Cc1cnc(Cl)s1)(C(=O)OC)c1ccc(C(F)(F)F)cc1[N+](=O)[O-] | 1 | 6 | 1 | 98* | 24
Cc1ccc(/C=C2\SC(=S)N(CCCC(=O)Nc3ccccn3)C2=O)cc1 | 4 | 0 | -12 | 111* | 114*
COc1ccc(C2NCCc3c2[nH]c2ccccc32)cc1CSc1nc2ccccc2s1 (stereo unspecified) | -1 | 60* | 80 | 99* | 45
O=C(NN1C(=O)c2ccccc2NC1c1ccco1)c1ccc(Br)cc1 (stereo unspecified) | 0 | 3 | 14 | 4 | .
CCN1CCN(c2c(Cl)cccc2NC(=O)c2ccc([N+](=O)[O-])cc2)CC1 | 0 | 9 | 5 | -12 | .
Cc1ccc2sc(NNC(=O)c3cc(-c4cccs4)nc4ccccc34)nc2c1C | 4 | 2 | 31 | -11 | .
CCCCC1=CC2=C(c3ccco3)C(=O)C(C)(OC(=O)c3ccc(OC)cc3)C(=O)C2=CN1Cc1ccc2c(c1)OCO2 (stereo unspecified) | . | . | . | 102* | 24
COc1cc(C(=O)Nc2cccc(-c3nc4cc(C)ccc4o3)c2C)cc(OC)c1OC | 5 | -6 | 6 | 108* | 16
SMILES | RAM network inh | Lmaj promast | WT yeast gro inh | CHOP inhibitor | CHOP confirm
Cc1cc(C)c2cc(C#N)c(N3CCCN(S(=O)(=O)c4ccccc4)CC3)nc2c1 | . | -2 | . | . | .
CC1Oc2ccccc2C=C1/C=N/NC(=O)c1ccccc1 (stereo unspecified) | 0 | 17 | 8 | -23 | .
O=S(=O)(Nc1ccc(S(=O)(=O)Nc2cccc3ccccc23)cc1)c1ccccc1 | 8 | 0 | -6 | -14 | .
COc1ccc(NC(=S)N2CCN(c3ncccn3)CC2)c(OC)c1 | . | . | . | 2 | .
COCCNc1nc(-c2cc(-c3ccc(Cl)cc3)on2)cc(C(C)C)n1 | . | . | . | 46 | .
Cc1[nH]c2ccc(Br)cc2c(=O)c1CN1CCCCC1 | 1 | 8 | -2 | -6 | .
NC(=O)C1(N2CCCCC2)CCN(S(=O)(=O)c2cc(Cl)sc2Cl)CC1 | . | . | . | 7 | .
CCc1nccn1S(=O)(=O)c1ccc(C)c(C)c1 | 2 | -1 | -3 | -1 | .
C/C=C/c1ccc(OCCCNC(C)CC)c(OC)c1 (stereo unspecified) | 1 | -3 | -11 | 24 | .
CC(=O)NC(Cc1ccccc1)C(=O)OCC(=O)c1ccc(Cl)cc1 (stereo unspecified) | 0 | 25 | -6 | 26 | .
Cc1ccn2cc(-c3cc4ccccc4oc3=O)nc2c1 | 1 | -3 | 9 | 105* | 88*
CC1CCN(CC(=O)Nc2ccc(S(=O)(=O)NC3CC3)cc2)CC1 | . | . | . | 8 | .
CCOc1ccc(/C=N/NC(=O)Cc2csc(Nc3cccc(C(F)(F)F)c3)n2)cc1 | 1 | 12 | 52 | 106* | 32
CS(=O)c1nc(-c2ccc(Br)cc2)cc(-c2ccccc2)c1C#N (stereo unspecified) | 2 | 100* | 7 | . | -14
Cc1cccc(N2CCN(Cc3nc(-c4ccccc4Cl)oc3C)CC2)n1 | 1 | 12 | 31 | 16 | .
CC(C)Cn1c(N)c(C(=O)COC(=O)C2CCCCC2)c(=O)n(C)c1=O | 0 | -9 | 6 | 100* | 78*
Cc1ccc(-n2nnc(-c3nccn3C)n2)cc1 | 1 | -2 | 20 | 20 | .
Cc1ccc(OCC(=O)N2N=C(C(F)(F)F)CC2(O)C(C)(C)C)cc1C (stereo unspecified) | 0 | 2 | 36 | 103* | 116*
OC(COCC(F)(F)C(F)(F)C(F)(F)C(F)F)Cn1c2ccccc2c2ccccc21 (stereo unspecified) | 7 | 86* | 91* | 108* | 110*
COC(=O)c1ccc2c(c1)C(C)(C)C(/C=C/c1ccc(O)cc1)=[N+]2C | 1 | 101* | 33 | 112* | 138*
COCCNC(=O)C(OC(=O)C1=Cc2ccccc2OC1)C(C)C (stereo unspecified) | -1 | -5 | -17 | 7 | .
CCOC(=O)N1CCN(CC(=O)Nc2cccc(Br)c2)CC1 | 0 | -5 | 6 | 38 | .
COc1ccc(N2CCN(C(=O)CCN3C(=S)NC(C)(C)CC3C)CC2)cc1 (stereo unspecified) | 0 | 4 | 7 | 9 | .
CCN(CC)c1ccc2cc(/C(N)=N/NC(=O)c3cccs3)c(=O)oc2c1 | . | . | . | 102* | -5
Cc1ccc(S(=O)(=O)N2CCN(C(=O)c3ccccc3)CC2)c(C)c1NS(C)(=O)=O | 0 | -7 | -22 | 9 | .
Oc1ccc(/C=N/Nc2cc(N3CCCC3)nc(N3CCCC3)n2)cc1 | -1 | 13 | 63* | 109* | 14
O=C1CSC(c2cn(-c3ccccc3)nc2-c2ccccc2)N1Cc1ccco1 (stereo unspecified) | 5 | 36 | 45 | 64 | .

Source: PubChem
